Compound activity deposited in PubChem by several laboratories.
MMP-13 inhibitor – human MMP13 inhibitors, primary screen, biochemical, FRET peptide cleavage; MMP-13 fTHP FRET cleavage, Mca fluorescence; inhibition, % at 4 µM; actives 0.07% (n = 65,000);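 active = inhibition above the mean of compound-free control plate wells plus 3 SD, cut at about 14% in these data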;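 note: 0% = DMSO wells and 100% = wells with reference MMP-13 inhibitor after basal subtraction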
M1 agonist – M1 muscarinic receptor agonists, primary screen, CHO-M1 cells, Fluo-4 calcium, agonist mode; B-score at 10 µM; actives 3% (n = 64,000); Fluo-4 calcium fluorescence; active compounds read high;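 active = fluorescence rise, raw or as B-score row- and column-corrected plate score, outside the 99.7% band of its plate's samples, either direction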
DUSP1 inh – MKP-1 phosphatase inhibitors, primary screen, biochemical, in vitro; Dual specificity protein phosphatase 1 (Homo sapiens), P28562; recombinant MKP-1, OMFP hydrolysis fluorescence; inhibition, %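 (compounds tested at a single concentration somewhere between 10 and 100 µM)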; actives 0.15% (n = 65,000); AID 374, 2006;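 active = inhibition above about 50%, limit read from the data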;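 note: 0% = DMSO max control wells and 100% = wells with enzyme stopped by NaOH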
Cdc25B inh – inhibitors of Cdc25B phosphatase catalytic domain, primary screen, biochemical, OMFP fluorescence; recombinant Cdc25B, OMFP fluorescence Ex485/Em525; M-phase inducer phosphatase 2 (Homo sapiens), P30305; AID 368, 2006; actives 0.1% (n = 65,000); inhibition, %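 (compounds tested at 10 µM final in the well)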; in the data active = inhibition above about 50%
Target sequence (P30305 whole entry, looked up, the tested form may be a part): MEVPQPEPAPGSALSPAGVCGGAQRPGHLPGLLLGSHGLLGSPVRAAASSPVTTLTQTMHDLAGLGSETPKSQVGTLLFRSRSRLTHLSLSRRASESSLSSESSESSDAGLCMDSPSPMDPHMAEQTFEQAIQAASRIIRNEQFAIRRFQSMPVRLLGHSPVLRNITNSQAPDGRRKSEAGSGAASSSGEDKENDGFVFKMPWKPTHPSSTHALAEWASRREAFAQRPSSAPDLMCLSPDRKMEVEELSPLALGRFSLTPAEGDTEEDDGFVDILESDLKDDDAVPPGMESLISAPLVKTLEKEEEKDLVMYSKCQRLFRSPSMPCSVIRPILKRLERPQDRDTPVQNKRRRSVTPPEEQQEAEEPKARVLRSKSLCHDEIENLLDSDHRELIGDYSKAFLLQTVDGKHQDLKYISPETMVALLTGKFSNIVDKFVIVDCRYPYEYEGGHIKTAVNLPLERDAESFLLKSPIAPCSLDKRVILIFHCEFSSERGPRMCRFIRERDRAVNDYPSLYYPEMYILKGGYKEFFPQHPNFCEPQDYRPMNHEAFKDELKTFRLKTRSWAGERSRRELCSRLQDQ
Hsp90 block – tumor Hsp90 inhibitors, primary screen, cell lysate, fluorescence polarization, NCI-N417 lysate; actives 0.35% (n = 64,000); Cy3B-geldanamycin FP displacement; inhibition, % at 30 µM; Heat shock protein HSP 90-alpha (Homo sapiens), P07900;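 active = inhibition above 50%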;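 note: 0% = tracer plus lysate wells and 100% = tracer alone without lysate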
M1 antagonist – antagonists of rat M1 muscarinic receptor; Muscarinic acetylcholine receptor M1 (Rattus norvegicus), P08482; CHO-M1 cells, Fluo-4 calcium, ACh EC80 antagonist mode; active compounds read low; B-score at 10 µM; actives 3.4% (n = 64,000);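 active = calcium fluorescence response, raw or row-and-column corrected B-score, differing from the plate sample mean either way at a set confidence level, mostly lower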
M1 antag confirm – rat M1 muscarinic receptor antagonists, confirmation, CHO cells, Fluo-4 calcium, duplicate | actives 43% (n = 1,700) | shares compounds with M1 antagonist | AID 677, 2007 | calcium response (max-min fluorescence) at 10 µM | ACh EC80 antagonism; active compounds read low;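 active = calcium response below the same-plate mean of wells given acetylcholine alone at its 80%-effect dose, minus 3 SD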;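 note: raw fluorescence intensity difference in arbitrary instrument units and not normalized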
mGluR4 antag – human mGluR4 response to M1 antagonist hits, M1 allosteric modulator project, cell-based, antagonist mode, secondary assay 1 | fluorescence response (max-min) at 10 µM | actives 0.9% (n = 1,700) | shares compounds with M1 antagonist | CHO-mGluR4 calcium flux, Fluo-4 fluorescence, glutamate EC80; active compounds read low;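 active = fluorescence response below the plate's average for near-maximal glutamate wells, less 3 SD of those wells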;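 note: raw unnormalized fluorescence span taken in the window right after glutamate addition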
Starred values were filed as active, the others as inactive. In the library only some 6.1% were active in any assay of this set; here they are far more common.

Cc1ccc(C)n1-c1ccc(-c2nnc3n2CCCCC3)s1 was read as MMP-13 inhibitor 2.3, M1 agonist -0.774, DUSP1 inh 1.5, Cdc25B inh -25.1, Hsp90 block -0.3, M1 antagonist -1.39*, M1 antag confirm 594 and mGluR4 antag 236.
COC(=O)c1ccc(CNC(=O)COc2ccccc2Br)o1 was read as MMP-13 inhibitor -1.7, M1 agonist -0.0303, DUSP1 inh -6.4, Cdc25B inh -3.8, Hsp90 block -2.2 and M1 antagonist -0.44.
For COC(=O)c1[nH]c2ccc(Cl)cc2c1NC(=O)CCN1CCN(C2CCCCC2)CC1 the results were MMP-13 inhibitor -21.2, M1 agonist -0.0201, DUSP1 inh -10.0, Cdc25B inh 4.5, Hsp90 block -6.4, M1 antagonist -9.59*, M1 antag confirm 50.8* and mGluR4 antag 213.
Screening O=C(CSCc1ccccc1)N1CCN(Cc2ccc3c(c2)OCO3)CC1 returned MMP-13 inhibitor 1.8, M1 agonist 0.952, DUSP1 inh -16.3, Cdc25B inh -18.3, Hsp90 block -1.7 and M1 antagonist -0.642.
For O=C(Nc1ccc2c(c1)OCO2)c1noc2c1CCCCC2 the results were MMP-13 inhibitor -2.1, M1 agonist 0.0571, DUSP1 inh -0.1, Cdc25B inh 2.9, Hsp90 block 3.2, M1 antagonist -4.04*, M1 antag confirm 387* and mGluR4 antag 232.
Screening CCCCCCC1C(C#N)=C(N)OC2=C1C(=O)CCC2 (configuration not stated) returned MMP-13 inhibitor -0.7, M1 agonist -0.3, DUSP1 inh 6.5, Cdc25B inh -1.2, Hsp90 block -1.8, M1 antagonist -2.34*, M1 antag confirm 434* and mGluR4 antag 236.
For O=C(CNC1CCCCCC1)Nc1ccc(S(=O)(=O)NC2CC2)cc1 the results were MMP-13 inhibitor -6.4, M1 agonist -0.964, DUSP1 inh -9.4, Cdc25B inh -3.1, Hsp90 block -3.1, M1 antagonist -4.83*, M1 antag confirm 182* and mGluR4 antag 255.
Screening O=C1COc2ccccc2N1Cc1ccccc1Cl returned MMP-13 inhibitor 5.2, M1 agonist 0.725, DUSP1 inh -3.3, Cdc25B inh -8.8, Hsp90 block 0.9 and M1 antagonist 0.908.
For Cc1onc(-c2ccccc2Cl)c1C(=O)Nc1cccnc1 the results were MMP-13 inhibitor -2.1, M1 agonist -1.1, DUSP1 inh -4.7, Cdc25B inh -11.8, Hsp90 block -1.1 and M1 antagonist -0.165.
For Nc1ccc(C(=O)CSCC(NC(=O)CCC(N)C(=O)O)C(=O)NCC(=O)O)cc1 (configuration not stated) the results were Hsp90 block -5.1.
For Cc1cc2nc(C)n(CCCNC(=O)Nc3ccc(C#N)cc3)c2cc1C the results were MMP-13 inhibitor 8.4, M1 agonist -0.786, DUSP1 inh 9.7, Cdc25B inh -3.7, Hsp90 block 1.1, M1 antagonist -10.2*, M1 antag confirm 135* and mGluR4 antag 210.
CCN(CC)S(=O)(=O)c1ccc(NC(=O)Cn2c(=O)sc3ccccc32)cc1 was read as MMP-13 inhibitor -0.6, M1 agonist -2.44, DUSP1 inh 23.5, Cdc25B inh 0.5, Hsp90 block -2.5 and M1 antagonist 0.0553.
Screening CN1CCN(c2ccc(NC(=O)c3cccc(OCc4ccccc4)c3)cc2)CC1 returned MMP-13 inhibitor 1.2, M1 agonist -0.549, DUSP1 inh -16.1, Cdc25B inh 1.8, Hsp90 block 7.5, M1 antagonist -5.29*, M1 antag confirm 304* and mGluR4 antag 245.
For COc1ccc(C(=O)Nc2cccc(C)c2)cc1S(=O)(=O)N1CCOCC1 the results were MMP-13 inhibitor 1.5, M1 agonist -0.12, DUSP1 inh 6.0, Cdc25B inh -10.3, Hsp90 block -6.7 and M1 antagonist 0.00844.
O=C(Nc1nc(-c2ccccn2)cs1)C1COc2ccccc2O1 (configuration not stated) was read as MMP-13 inhibitor 6.1, M1 agonist 0.284, DUSP1 inh 6.4, Cdc25B inh -9.8, Hsp90 block -2.3 and M1 antagonist -0.112.
Screening O=c1c2c3c(sc2nc2n1CCCC2)CCC3 returned M1 agonist 0.154, DUSP1 inh 0.0, Cdc25B inh -10.4 and M1 antagonist 0.518.
Screening Nc1ncnc2c1ncn2[C@@H]1O[C@H](C(=O)NC2CC2)[C@H](O)C1O (some centres not stated) returned Hsp90 block 0.9.
`O=S(=O)(NC1CC2CCC1C2)c1ccc(Br)s1` (configuration not stated) gave MMP-13 inhibitor 7.2, M1 agonist -0.567, DUSP1 inh 30.4, Cdc25B inh 1.3, Hsp90 block -0.5 and M1 antagonist -0.771.
`CCCCN(CC)CCNc1c(N2CCN(C(=O)OCC)CC2)c(=O)c1=O` gave MMP-13 inhibitor 3.8, M1 agonist -0.00648, DUSP1 inh 8.1, Cdc25B inh -3.5, Hsp90 block -3.6, M1 antagonist -2.07*, M1 antag confirm 608 and mGluR4 antag 234.
For CCn1c(CNC(=O)c2ccco2)nnc1SCC(=O)Nc1cc(C(F)(F)F)ccc1Cl the results were MMP-13 inhibitor -6.2, M1 agonist 0.262, DUSP1 inh 13.9, Cdc25B inh 2.9, Hsp90 block -2.0, M1 antagonist -1.16*, M1 antag confirm 659 and mGluR4 antag 184.
For COc1cc(NC(=O)CSc2nnc(C)s2)cc(OC)c1 the results were MMP-13 inhibitor 1.3, M1 agonist -0.996, DUSP1 inh 12.5, Cdc25B inh -0.8, Hsp90 block 1.5 and M1 antagonist -0.135.
For O=C(c1oc(=O)c2ccccc2c1-c1ccccc1)N1CCN(C2CCCCC2)CC1 the results were MMP-13 inhibitor -3.7, M1 agonist 1.08, DUSP1 inh 29.9, Cdc25B inh -13.2, Hsp90 block 0.8, M1 antagonist -6.61*, M1 antag confirm 349* and mGluR4 antag 209.
